Molecules are shown by their SMILES. Compounds without any hit were thinned out: in the full panel of roughly 83,000, 20% have a hit.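 Cells were grown in 96-well plates and exposed to the test compound at a single concentration for 48 hours; results are reported as percent growth, with values below 10 considered active.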 Values without a mark were called inactive. Activity calls are given as the source filed them.

12 compounds from PubChem BioAssay (NCI) can be followed below.

Among the test systems are SR leukemia; RPMI-8226 leukemia; OVCAR-8 ovarian; OVCAR-5 ovarian; OVCAR-4 ovarian; SK-OV-3 ovarian; IGROV1 ovarian; OVCAR-3 ovarian; HS 578T breast; NCI/ADR-RES ovarian.
Assay in all cases: NCI-60 one-dose screen, 48 h (100 = growth as untreated, 0 = no growth, -100 = all killed)
What all share (conditions): 10 µM unless noted

For the compound `COc1ccc(/C=C/c2nc(Nc3ccc(S(=O)(=O)Nc4nc(C)cc(C)n4)cc3)c3ccccc3n2)cc1`, the growth with SR leukemia is 49.5%; with RPMI-8226 leukemia, 62.3%; with OVCAR-8 ovarian it was 66.1%; in the experiment on OVCAR-5 ovarian it was 74.9%; in the experiment on OVCAR-4 ovarian, 77.2%; in the experiment on SK-OV-3 ovarian, 90.9%. Moreover, the growth in the experiment with IGROV1 ovarian was 90.8%; with OVCAR-3 ovarian, 79.6%; in the experiment with HS 578T breast, 83.1%; in the experiment on NCI/ADR-RES ovarian it was 73.1%.
In the case of `C=C(C)[C@@H]1CC[C@]2(C(=O)N3CCN(C)CC3)CC[C@]3(C)[C@H](CC[C@@H]4[C@@]5(C)CC[C@H](OCCC#N)C(C)(C)[C@@H]5CC[C@]43C)[C@@H]12`, the growth is 3.86% (active) in the experiment with SR leukemia; 29.7% with RPMI-8226 leukemia; 6.81% (active) in the experiment on OVCAR-8 ovarian; 129% in the experiment on OVCAR-5 ovarian; 48.8% in the experiment with OVCAR-4 ovarian; 109% in the experiment with SK-OV-3 ovarian. Moreover, the growth in the experiment on IGROV1 ovarian is 98.2%; with OVCAR-3 ovarian it was 103%; in the experiment on HS 578T breast it was 104%; in the experiment with NCI/ADR-RES ovarian, 45.8%.
On to `C=C(CBr)[C@@H]1CC[C@]2(COC(C)=O)CC[C@]3(C)[C@H](CC[C@@H]4[C@@]5(C)CCCNC(C)(C)[C@@H]5CC[C@]43C)[C@@H]12`, for which the growth was 10% with SR leukemia; 7.96% (active) with RPMI-8226 leukemia; 40.4% in the experiment on OVCAR-8 ovarian; 87.3% with OVCAR-5 ovarian; 50.8% in the experiment on OVCAR-4 ovarian; 72.5% with SK-OV-3 ovarian. Further, the growth is 60.1% with IGROV1 ovarian, 33.7% in the experiment on OVCAR-3 ovarian, 73.7% with HS 578T breast and 48.9% in the experiment with NCI/ADR-RES ovarian.
Take `Cc1ccc(/C=C(/C#N)n2nnc3cccc(F)c32)cc1`: the growth in the experiment on SR leukemia is 9.82% (active); in the experiment with RPMI-8226 leukemia, -4.51% (active); in the experiment with OVCAR-8 ovarian it was 8.47% (active); in the experiment on OVCAR-5 ovarian, 0.132% (active); in the experiment with OVCAR-4 ovarian, 23%; with SK-OV-3 ovarian, 27.8%. Besides, the growth is 17.6% in the experiment with IGROV1 ovarian, -53.2% (active) in the experiment with OVCAR-3 ovarian, -14.8% (active) with HS 578T breast and -33.1% (active) in the experiment with NCI/ADR-RES ovarian.
For `O=C(/C(=C\c1ccc([N+](=O)[O-])cc1)S(=O)Cc1ccc(F)cc1)c1ccc(F)cc1` (stereo not given), the growth was 8.47% (active) with SR leukemia; -37.6% (active) in the experiment with RPMI-8226 leukemia; 29.3% in the experiment on OVCAR-8 ovarian; 40.4% in the experiment with OVCAR-5 ovarian; 45% in the experiment with OVCAR-4 ovarian; 103% in the experiment with SK-OV-3 ovarian. Also, the growth in the experiment with IGROV1 ovarian was -19.1% (active); with OVCAR-3 ovarian, 18.1%; in the experiment on HS 578T breast, 40.9%; in the experiment with NCI/ADR-RES ovarian it was 20.7%.
Turning to `O=C(Nc1ccc(F)cc1)Nc1ccc(NC(=O)c2cc(Cl)nc3ccccc23)cc1`, the growth in the experiment with SR leukemia is 74.1%; in the experiment with RPMI-8226 leukemia, 26.5%; in the experiment on OVCAR-8 ovarian, 42.9%; in the experiment on OVCAR-5 ovarian it was 92.9%; in the experiment on OVCAR-4 ovarian, 51.2%; in the experiment on SK-OV-3 ovarian, 59.8%. Besides, the growth in the experiment with IGROV1 ovarian is 52.6%; in the experiment with OVCAR-3 ovarian, 12.2%; with HS 578T breast it was 9.05% (active); in the experiment on NCI/ADR-RES ovarian, 99.7%.
In the case of `COc1cc(/C=C\C(=O)O)ccc1OCc1ccccc1`, the growth is 97.7% in the experiment with SR leukemia; 90.2% in the experiment on RPMI-8226 leukemia; 93.7% in the experiment on OVCAR-8 ovarian; 110% in the experiment with OVCAR-5 ovarian; 108% with OVCAR-4 ovarian; 102% in the experiment with SK-OV-3 ovarian. The growth is 103% with IGROV1 ovarian, 104% in the experiment with OVCAR-3 ovarian, 101% in the experiment with HS 578T breast and 101% in the experiment on NCI/ADR-RES ovarian.
`O=c1c2c(c(=O)n1O)c1c3ccc[nH]c3nc1c1nc3[nH]cccc3c12`: the growth with SR leukemia is 32.2%; with RPMI-8226 leukemia, 93.9%; in the experiment on OVCAR-8 ovarian it was 67.1%; in the experiment on OVCAR-5 ovarian, 103%; in the experiment with OVCAR-4 ovarian, 78.7%; with SK-OV-3 ovarian, 89.2%. Also, the growth was 63% in the experiment with IGROV1 ovarian, 98.3% with OVCAR-3 ovarian, 83.3% with HS 578T breast and 89.6% with NCI/ADR-RES ovarian.
For the compound `COc1cc(C2=NN(C(C)=O)C(c3cc(OC)c(OC)c(OC)c3)C2)ccc1O` (stereo not given), the growth in the experiment with SR leukemia is 15.6%; in the experiment with RPMI-8226 leukemia, -27.5% (active); in the experiment with OVCAR-8 ovarian, 24.7%; in the experiment on OVCAR-5 ovarian, 34%; in the experiment with OVCAR-4 ovarian, 35.3%; in the experiment with SK-OV-3 ovarian it was 30.3%. For the same compound, the growth in the experiment on IGROV1 ovarian is 2.82% (active); with OVCAR-3 ovarian it was -51.9% (active); with HS 578T breast, -1.42% (active); in the experiment on NCI/ADR-RES ovarian, -55.4% (active).
For the compound `CCCN1[C@@H]2CC[C@H]1/C(=C\c1ccc(OC)c(OC)c1)C(=O)/C2=C/c1ccc(OC)c(OC)c1`, the growth was 26.8% with SR leukemia; 9.06% (active) with RPMI-8226 leukemia; 35.5% with OVCAR-8 ovarian; 78.2% in the experiment with OVCAR-5 ovarian; 46% in the experiment on OVCAR-4 ovarian; 66.2% in the experiment with SK-OV-3 ovarian. Moreover, the growth with IGROV1 ovarian is 56.8%; in the experiment with OVCAR-3 ovarian, 56.9%; in the experiment with HS 578T breast, 54.2%; in the experiment on NCI/ADR-RES ovarian it was 42%.
Regarding `N#C/C(=C\c1ccccn1)c1nc2cc(Cl)ccc2s1`, the growth in the experiment with SR leukemia was 40.3%; in the experiment on RPMI-8226 leukemia, 59.3%; in the experiment with OVCAR-8 ovarian, 73.1%; in the experiment with OVCAR-5 ovarian it was 96.8%; in the experiment on OVCAR-4 ovarian, 71.5%; with SK-OV-3 ovarian it was 62.9%. The growth was 42% with IGROV1 ovarian, 75.4% with OVCAR-3 ovarian, 53.7% in the experiment with HS 578T breast and 77% in the experiment on NCI/ADR-RES ovarian.
For `Cn1ccc2c1CC1CN(Cc3ccco3)C(=O)C1C2C(=O)O` (stereo not given), the growth was 107% with SR leukemia; 109% with RPMI-8226 leukemia; 106% with OVCAR-8 ovarian; 95% in the experiment on OVCAR-5 ovarian; 99.5% in the experiment on OVCAR-4 ovarian; 109% in the experiment with SK-OV-3 ovarian. The growth in the experiment on IGROV1 ovarian is 104%; in the experiment with OVCAR-3 ovarian it was 103%; in the experiment with HS 578T breast, 98.7%; in the experiment on NCI/ADR-RES ovarian, 99%.
